The sequences below were run on MILI (PIWIL2) piRISC loaded with L1MC piRNA (26 nt) (assay: pre-steady-state target cleavage rate (min^-1); guide: L1MC piRNA 5'p-UAACUAAAUACUAUGCAAGCUGUAGG; MIWI and MILI are mouse PIWI proteins and EfPiwi is from a freshwater sponge; tags in brackets are library labels; higher = faster piRNA-guided slicing of the target). Conditions: auxiliary factor: none (no GTSF1).
Method in brief: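 Cleave-'n-Seq: a transcribed, DNA-blocked target RNA library (0.1 nM) was mixed with 1 nM active affinity-purified piRISC carrying one synthetic guide, with or without 500 nM GTSF1 partner protein, in HEPES–potassium acetate buffer at 33 °C for 0–8 or 0–960 min. Uncleaved targets were sequenced and normalised to depth and to weakly complementary targets. Three trials were pooled, and k3 was capped at 0.0001 min^-1. The pre-steady-state cleavage rate came from a burst-and-steady-state fit.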

Sequence	pre-steady-state target cleavage rate
UCCUGGAUGUCGAACCAUAGUAAAUAGUUA	< 0.0001
UCCUGGAUGUCGAACGAAAGUAUUUUGUUA	< 0.0001
UCCUGGAUGUCGAACGCUAGUAUUUAGUUA	< 0.0001
